# Bioassay records (PubChem)
# In the library only some 22% were active in any assay of this set; here they are far more common.
# CYP2C9 inhib – blocks human cytochrome P450 2C9; CYP2C9 Supersomes, luciferin-H conversion, luminescence; AID 777; inhibition, % at 5 µM; actives 20% (n = 96,000); P11712;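 active means blocking of liver enzyme CYP2C9 beyond about 50% at 5 µM, limit read from the data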
# Target sequence (P11712 whole entry, looked up): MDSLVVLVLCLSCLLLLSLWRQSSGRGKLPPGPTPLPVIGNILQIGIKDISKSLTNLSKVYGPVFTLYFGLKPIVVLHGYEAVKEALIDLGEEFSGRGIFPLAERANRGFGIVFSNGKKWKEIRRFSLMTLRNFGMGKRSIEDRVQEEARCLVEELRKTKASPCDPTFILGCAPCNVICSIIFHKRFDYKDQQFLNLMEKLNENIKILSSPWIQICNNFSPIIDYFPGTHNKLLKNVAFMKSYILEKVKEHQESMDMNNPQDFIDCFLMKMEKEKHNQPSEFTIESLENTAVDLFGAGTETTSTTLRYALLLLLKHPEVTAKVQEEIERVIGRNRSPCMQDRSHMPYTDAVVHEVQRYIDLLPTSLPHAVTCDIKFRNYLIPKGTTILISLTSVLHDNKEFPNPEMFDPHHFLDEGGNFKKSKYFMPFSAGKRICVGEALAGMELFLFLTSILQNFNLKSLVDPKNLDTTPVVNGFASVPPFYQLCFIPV
# CYP2C9 act – CYP2C9 (human) activation; activation factor at 5 µM; actives 1.4% (n = 96,000); recombinant CYP2C9, luciferin-H conversion, luminescence; active compounds read high; factor 1 = untreated enzyme, 0 = blocked; P11712; AID 1024;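 active means activation factor of 2 or more for CYP2C9 at a 5 µM dose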
# Measles CPE – protection of cells from measles virus; Measles virus-infected cells, CPE protection, absorbance; protection (pct of control), % at 4 µM; actives 1.5% (n = 140,000); in the data active means protection mostly above about 24%, no sharp cut-off; inactive means mostly below about 26%
# CYP2C19 activ – increases human CYP2C19 enzyme activity. P33261. 96,000 tested, under 10 active. recombinant CYP2C19, luciferin-H EGE luminescence; active compounds read high; 0 = fully inhibited enzyme, 1 = untreated enzyme. activation factor at 5 µM;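 active means activation factor of at least 2 at 5 µM in the primary screen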
# CYP2C19 inhib – inhibitors of human CYP2C19. P33261. CYP2C19 Supersomes, luciferin-H EGE luminescence, 30 min. inhibition, % at 5 µM. actives 21% (n = 96,000);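 active means CYP2C19 inhibition above a set limit at 5 µM in the primary screen, cut at about 50% in these data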
# Numbers stand for hits; . = inactive; / = no result given.
SMILES,CYP2C9 inhib,CYP2C9 act,Measles CPE,CYP2C19 activ,CYP2C19 inhib
CC(C)OC(=O)CSc1nnnn1-c1ccc2c(c1)OCCO2,.,.,.,.,75
COc1cccc(C2CC(c3c(-c4ccccc4)c4cc(Cl)ccc4[nH]c3=O)=NN2S(C)(=O)=O)c1OC (stereo not drawn),50.6,.,68.5,.,.
O=C(CSc1ncnc2sc3c(c12)CCCC3)N1CCC(c2noc3ccc(F)cc23)CC1,.,.,.,.,.
COc1ccc(OC)c(S(=O)(=O)N(C)CC(=O)Nc2cc(Cl)ccc2OC)c1,/,/,.,/,/
CN(C)S(=O)(=O)N1CCN(C(=O)N2CCOCC2)CC1,.,.,.,.,.
CN1CCN(S(=O)(=O)c2ccc3ccccc3c2)CC1,.,2.5,.,.,.
C=CCn1c(=O)/c(=C/c2ccc(Cl)cc2)s/c1=C(/C#N)c1nnc2n1CCCCC2,78.3,.,.,.,.
Cc1cccc(OCCC(=O)NCC(c2ccco2)N2CCCCC2)c1 (stereo not drawn),.,.,.,.,.
CCOC(=O)C1CCN(S(=O)(=O)c2cccc(-c3cn4cccc(C)c4n3)c2)CC1,64,.,.,.,53
O=C(CCc1nc(-c2cccs2)no1)NCc1ccc(F)cc1Cl,66,.,.,.,87
Cc1ccc2c3c([nH]c2c1C)-c1nonc1CC3,/,/,43.2,/,/
CCOC(=O)N1CCN(c2ccc([N+](=O)[O-])cc2F)CC1C (stereo not drawn),/,/,.,/,/
c1ccc(-c2nnc(-c3ccco3)o2)cc1,.,.,.,.,50
CCOC(=O)c1[nH]nc(-c2c(O)cc(C)cc2O)c1-c1csc(C)n1,.,.,.,.,.
O=C(COC(=O)c1cc(S(=O)(=O)N2CCOCC2)ccc1Cl)Nc1ccc2c(c1)OCO2,61,.,.,.,68
O=C1CSc2ccc(C(=O)N3CCN(c4ccccn4)CC3)cc2N1,.,.,.,.,.
Cc1ccccc1NS(=O)(=O)c1cc(C(=O)Nc2cccc(N(C)S(C)(=O)=O)c2)ccc1C,78.3,.,.,.,.
O=C(Nc1ccccn1)c1nc(-c2ccccc2)n(-c2ccccc2)n1,/,/,.,/,/
Cc1cc(N2CCC(C(N)=O)CC2)nc(-c2ccccc2)n1,53.2,.,.,.,.
Cc1cc(C)n(C(=O)CCC(=O)NCc2ccccc2)n1,.,.,.,.,.
C/C(=N\NC(=S)Nc1ccc(F)cc1)C1CC1,57.0,.,.,.,69.1
COc1ccccc1NC(=O)CN(C)S(=O)(=O)c1cc(C)ccc1OC,63,.,.,.,94
CCS(=O)(=O)N1Cc2ccccc2CC1C(=O)Nc1ccc(NC(C)=O)cc1 (stereo not drawn),.,.,.,.,.
C/C(N)=C(/C#N)C(=O)COC(=O)CCSc1ccccc1Cl,.,.,.,.,64.4
CC12CN3CC(C)(CN(C1)C3c1cc3ccccc3[nH]1)C2=O (stereo not drawn),.,.,.,.,.
SMILES,CYP2C9 inhib,CYP2C9 act,Measles CPE,CYP2C19 activ,CYP2C19 inhib
CCC(=O)N(Cc1ccc(S(N)(=O)=O)cc1)C1CC(=O)N(c2ccc(OC)cc2)C1=O (stereo not drawn),.,.,.,.,.
Cc1nccn1-c1ncnc2sc3c(c12)CCCC3,.,.,.,.,.
Cc1nc(NC(=O)CC(C)C)sc1-c1csc(Nc2ccc(Cl)cc2Cl)n1,.,.,.,.,.
Cc1cc(NCCO)nc(-n2nc(C)cc2C)n1,.,.,.,.,.
O=C(COc1ccccc1Cl)NCc1ccco1,.,.,.,.,.
Cc1ccc(SCCNC(=O)/C=C/c2ccccc2Cl)cc1,.,.,.,.,.
CCOC(=O)CN1NC2(CCC(C)CC2)NC1=S (stereo not drawn),.,.,.,.,61
CCOc1ccc(NC(=O)c2ccccc2O)cc1,/,/,.,/,/
CC1OC(C)(C)OC1C1CNc2nc(NC(=O)C(C)(C)C)[nH]c(=O)c2N1C(=O)c1cccnc1 (stereo not drawn),/,/,.,/,/
COC(=O)c1[nH]c2ccc(F)cc2c1NC(=O)CCN1CC(C)OC(C)C1 (stereo not drawn),.,.,.,.,.
O=C(c1oc(=O)c2ccccc2c1-c1ccccc1)N1CCC(O)CC1,.,.,.,.,.
CCn1cc(Br)c(C(=O)Nc2ccc(C(=O)OC(C)C)cc2)n1,.,.,.,.,74.9
COc1ccccc1C(=O)NCCc1nc2ccccc2n1C,.,.,.,.,97
COc1ccc2c(c1)c(=O)oc1cc(OCC(=O)NC3CCCCC3)ccc12,.,.,.,.,88.8
CCCCN1C(=O)CN(CCc2ccccc2)C(=O)C1c1ccc(OC)cc1 (stereo not drawn),.,.,.,.,.
CN(C)c1cccc(C(=O)OCc2cc(=O)oc3cc(O)ccc23)c1,79,.,.,.,57
CCOC(=O)N1CCN(c2ncnc3c2[nH]c2ccc(F)cc23)CC1,.,.,.,.,59.6
CCOC(=O)CCNC(C)C1COc2ccccc2O1 (stereo not drawn),.,.,.,.,.
O=c1c(-c2ccnn2-c2ccc(F)cc2)cnc2n1CCS2,.,.,.,.,79
COc1ccccc1N1CCN(C(c2ccc(C)cc2)c2nnnn2C(C)C)CC1 (stereo not drawn),74.9,.,.,.,74.1
Cc1ccccc1NC(=O)c1sc(Cl)nc1-c1ccccc1,.,.,.,.,61.4
Cn1c(-c2ccc(F)cc2)cnc1SCC(=O)Nc1ccccc1N1CCOCC1,.,.,.,.,68
c1cc2nncn2nc1N1CCCC1,.,.,.,.,53
CCn1cc(Br)c(C(=O)Nc2ccc(Cl)c(Cl)c2)n1,/,/,.,/,/
O=C(CSc1nnc(-c2ccccc2)c(-c2ccccc2)n1)Nc1ncc(Cl)cc1Cl,/,/,.,/,/
SMILES,CYP2C9 inhib,CYP2C9 act,Measles CPE,CYP2C19 activ,CYP2C19 inhib
Cc1ccccc1N1CCN(S(=O)(=O)c2ccccc2)CC1,/,/,.,/,/
O=[N+]([O-])c1ccccc1CNC(Cc1ccccc1)c1ccccc1 (stereo not drawn),.,.,.,.,90
COC(=O)CNC(=O)Cn1ccc2ccccc2c1=O,.,.,.,.,.
C=CCNc1ncnc2c1[nH]c1ccccc12,.,.,.,.,.
O=C(O)CCCC(=O)NCCCCc1ccccc1,.,.,.,.,.
Cc1ccc(S(=O)(=O)NC(=O)c2cc(C)n(CCCn3ccnc3)c2C)cc1,89.9,.,.,.,53.8
COc1ccccc1-n1c(SCC(=O)NC2CCCCC2)nc2c(c1=O)SCC2,.,.,54.4,.,.
O=C(Cn1cnc2ccccc2c1=O)Nc1cccc(-c2nnc3n2CCCCC3)c1,.,.,.,.,57
CN(C)c1ccc(NC(=O)CSc2nc3ccccc3c(=O)n2C2CCCCC2)cc1,69,.,.,.,.
COc1ccc(CN2C(=O)CN=C2Nc2cc(C)ccc2C)cc1,57,.,.,.,.
CCOC(=O)c1nnn(-c2nonc2N)c1CNc1ccc(C)c(Br)c1,.,.,.,.,.
O=C(N/N=C\c1ccc(F)cc1)c1ccc(Cn2cc(Br)c([N+](=O)[O-])n2)o1,/,/,.,/,/
